Measured values reported in PubChem BioAssay (NCATS).
Where “and” joins values, the source holds several entries; their conditions need not be identical. Identical values can stand only once. Records with an inconclusive call do not appear. Calls of active or inactive are those of the source. Unless noted, the call rests on the fitted dose curve; in most records, active means well fitted curve in the direction sought with a large enough effect; inconclusive means small, poorly fitted or top-dose-only effect, or another doubt; inactive means no such curve, though single readings can be large; an effect the other way counts as inactive or inconclusive.

Legend:
[1] = biological target: Guanidinoacetate N-methyltransferase (Homo sapiens) (UniProt Q14353); test: Confirmatory Screen for Target Class Profiling of Small Molecule Inhibitors of Methyltransferases (AID 1745852; calls by dose curve; further: potency means the concentration at half of the fitted maximal effect; on activity change, negative = inhibition: on the % scale 0 is the no-effect control and ±100 the full control effect); settings: MTase-Glo luminescence, SAH detection, recombinant enzyme; activity change, negative = inhibition: at 57.3 µM (top of the series) unless noted
[2] = biological target: Nicotinamide N-methyltransferase (Homo sapiens) (UniProt P40261); test: as above; settings: MTase-Glo luminescence, SAH detection, recombinant enzyme; measured here: NNMT max response; stronger effect = lower value
Chain of Nicotinamide N-methyltransferase (Homo sapiens) (P40261 whole entry, looked up): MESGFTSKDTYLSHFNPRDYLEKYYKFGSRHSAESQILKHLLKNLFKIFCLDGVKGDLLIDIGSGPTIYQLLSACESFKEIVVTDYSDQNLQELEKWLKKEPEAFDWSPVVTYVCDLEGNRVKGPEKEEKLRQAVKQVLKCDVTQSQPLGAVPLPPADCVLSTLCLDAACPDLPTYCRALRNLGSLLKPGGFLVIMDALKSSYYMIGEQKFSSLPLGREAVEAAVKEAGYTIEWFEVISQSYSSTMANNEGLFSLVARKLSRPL

[3] = biological target: Phenylethanolamine N-methyltransferase (Homo sapiens) (UniProt P11086); test: as above; settings: MTase-Glo luminescence, SAH detection, recombinant enzyme; measured here: PNMT max response; stronger effect = lower value
Chain of Phenylethanolamine N-methyltransferase (Homo sapiens) (P11086 whole entry, looked up): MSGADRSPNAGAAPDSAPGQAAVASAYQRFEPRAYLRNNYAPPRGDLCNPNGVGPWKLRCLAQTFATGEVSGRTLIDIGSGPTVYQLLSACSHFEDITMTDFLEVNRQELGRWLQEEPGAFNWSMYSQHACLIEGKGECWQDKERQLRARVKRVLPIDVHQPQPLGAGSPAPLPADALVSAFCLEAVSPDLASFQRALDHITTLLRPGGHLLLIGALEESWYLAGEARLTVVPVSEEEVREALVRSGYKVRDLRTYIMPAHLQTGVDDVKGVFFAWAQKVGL

[4] = biological target: Glutathione peroxidase 1 (Homo sapiens) (UniProt P07203); test: Primary qHTS Assay for Inhibitors of Recombinant Selenoprotein Glutathione Peroxidase 1 (GPX1) (AID 1845191); further: nearly all actives have a fitted effect of over 65% in size; further: potency means the concentration at half of the fitted maximal effect; on activity, negative = inhibition: on the % scale 0 is the no-effect control and ±100 the full control effect
Chain of Glutathione peroxidase 1 (Homo sapiens) (P07203 whole entry, looked up): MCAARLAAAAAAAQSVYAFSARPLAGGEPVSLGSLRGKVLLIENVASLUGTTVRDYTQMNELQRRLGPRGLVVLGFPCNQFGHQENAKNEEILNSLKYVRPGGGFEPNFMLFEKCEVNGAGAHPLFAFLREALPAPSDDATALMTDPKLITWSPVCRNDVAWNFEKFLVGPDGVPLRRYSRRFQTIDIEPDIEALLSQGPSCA
Procedure, shortened: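 NADPH consumption tracked by fluorescence at 340/450 nm between t=0 and t=15 min, room temperature. Final mix: 10 nM GPX1, 100 nM glutathione reductase, 1 mM GSH, 0.5 mM NADPH, 0.5 mM cumene hydroperoxide, 0.01% BSA; 30 min compound–enzyme preincubation.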

[5] = biological target: Phospholipid hydroperoxide glutathione peroxidase GPX4 (Homo sapiens) (UniProt P36969); test: Primary qHTS Assay for Inhibitors of Recombinant Selenoprotein Glutathione Peroxidase 4 (GPX4) (AID 1845192); further: nearly all actives have a fitted effect of over 65% in size; further: potency means the concentration at half of the fitted maximal effect; on activity change, negative = inhibition: on the % scale 0 is the no-effect control and ±100 the full control effect
Chain of Phospholipid hydroperoxide glutathione peroxidase GPX4 (Homo sapiens) (P36969 whole entry, looked up): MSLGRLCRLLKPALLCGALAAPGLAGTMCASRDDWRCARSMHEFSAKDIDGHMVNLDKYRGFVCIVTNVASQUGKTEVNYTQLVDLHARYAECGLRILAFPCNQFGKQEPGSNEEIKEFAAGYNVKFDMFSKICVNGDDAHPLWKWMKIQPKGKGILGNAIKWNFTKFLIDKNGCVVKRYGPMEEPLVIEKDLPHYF
Procedure, shortened: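 NADPH consumption followed by fluorescence at 340/450 nm, t=0 and after 15 min at room temperature. Reaction started with cumene hydroperoxide (0.5 mM final) after 30 min compound–GPX4 preincubation; final 200 nM GPX4, 100 nM GR, 1 mM GSH, 0.5 mM NADPH.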

[6] = biological target: Luciferin 4-monooxygenase (Photinus pyralis) (UniProt P08659); test: Primary firefly luciferase (FLuc) qHTS assay for identification of artifact compounds. (AID 1845220); further: nearly all actives have a fitted effect of over 60% in size;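 on activity change, negative = inhibition: plate controls were DMSO vehicle for no effect and no enzyme for full effect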
Procedure, shortened: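 FLuc 10 nM; luciferin 10 uM; ATP 10 uM; Tris-acetate pH 7.6, Mg-acetate 10 mM; 15 min RT preincubation; 5 min reaction; luminescence.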

[7] = Primary fluorescence-based thiol-reactive (MSTI) qHTS assay for identification of artifact compounds. (AID 1845221);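 further: thiol-reactive compounds lower the probe fluorescence signal; nearly all actives have a fitted effect of over 65% in size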
Procedure, shortened: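 Reactivity toward the thiol probe MSTI (4 uM) is scored by fluorescence at Ex/Em 525/598 nm after 1 h at room temperature. Acetyl-MSTI and MSTI define the activity scale.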

[8] = system: Nanoluciferase (engineered Oplophorus gracilirostris luciferase); test: Primary Nanoluciferase (NLuc) qHTS assay for identification of artifact compounds. (AID 1845222);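 further: NLuc secreted into diluted conditioned medium of S16 cells; 0% = DMSO and -100% = no enzyme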
Procedure, shortened: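 NLuc from S16 cell medium (1:55) plus test compounds, 15 min, room temperature. Luminescence after Nano-Glo (1:100) addition, 5 min.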

[9] = Primary redox qHTS assay for identification of artifact compounds. (AID 1845223)
Procedure, shortened: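 Redox-cycling detection via DTT (250 uM final) oxidation coupled to Amplex Red (25 uM)/HRP (250 mU/mL) in HBSS. 15 min preincubation plus 30 min after DTT, room temperature. Ex/Em 525/598 nm; 4-parameter Hill fit against DMSO and 10 uM DA3003.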

[10] = Quantitative High-Throughput drug screen in 47 multiple myeloma cell lines against the NCATS MIPE library collection: Delta47_JCRB cell viability assay (AID 1918925; further: potency means the concentration at half of the fitted maximal effect; nearly all actives have a fitted effect of over 45% in size)
Procedure, shortened: (§1)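 Luminescent ATP measurement with CellTiter-Glo gives viability, scaled between DMSO-only wells (100%) and media-only wells (0%). Cells, 500 per well, faced library compounds for 48 hours at 37C.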

[11] = Quantitative High-Throughput drug screen in 47 multiple myeloma cell lines against the NCATS MIPE library collection: EJM_DSMZ cell viability assay (AID 1918926; further: nearly all actives have a fitted effect of over 30% in size; further: potency means the concentration at half of the fitted maximal effect)
Procedure, shortened: as §1

[12] = Quantitative High-Throughput drug screen in 47 multiple myeloma cell lines against the NCATS MIPE library collection: AMO1_DSMZ cell viability assay (AID 1918927; further: potency means the concentration at half of the fitted maximal effect; nearly all actives have a fitted effect of over 30% in size)
Procedure, shortened: as §1

[13] = Quantitative High-Throughput drug screen in 47 multiple myeloma cell lines against the NCATS MIPE library collection: ARP1_JJKsccF8 cell viability assay (AID 1918928; further: potency means the concentration at half of the fitted maximal effect; nearly all actives have a fitted effect of over 40% in size)
Procedure, shortened: (§2)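 Cell viability inhibition in this qHTS is measured via ATP content (CellTiter-Glo) after 48 h drug exposure at 37 °C. Wells hold 500 cells; DMSO-treated wells define 100% and medium-only wells 0%.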

[14] = Quantitative High-Throughput drug screen in 47 multiple myeloma cell lines against the NCATS MIPE library collection: ARD_JJKsccE7 cell viability assay (AID 1918929; further: potency means the concentration at half of the fitted maximal effect)
Procedure, shortened: as §1

[15] = Quantitative High-Throughput drug screen in 47 multiple myeloma cell lines against the NCATS MIPE library collection: KMM1_JCRB cell viability assay (AID 1918960); further: potency means the concentration at half of the fitted maximal effect; nearly all actives have a fitted effect of over 30% in size
Procedure, shortened: as §2

[16] = Quantitative High-Throughput drug screen in 47 multiple myeloma cell lines against the NCATS MIPE library collection: FR4_PLB cell viability assay (AID 1918924; further: nearly all actives have a fitted effect of over 35% in size; further: potency means the concentration at half of the fitted maximal effect)
Procedure, shortened: (§3)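 Approved and investigational drugs from MIPE 4.0 were added by pin tool to 500 cells per well. After 48 hours at 37C, ATP-based CellTiter-Glo luminescence indicated remaining viability.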

[17] = NCATS anti-infectives library activity on HEK293 viability as a counter-qHTS vs the C. elegans viability qHTS (AID 1745854); further: on the % scale 0 is the no-effect control and ±100 the full control effect
Procedure, shortened: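 CellTiter-Glo luminescence, read on a CCD imager, scored viability of HEK293 cells after 24 hr compound exposure at 37C. Library tested in several concentrations, 1:5 steps, up to 41.7 uM; digitonin served as control.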

[18] = Quantitative High-Throughput drug screen in 47 multiple myeloma cell lines against the NCATS MIPE library collection: Karpas620_DSMZ cell viability assay (AID 1918959); further: potency means the concentration at half of the fitted maximal effect; nearly all actives have a fitted effect of over 30% in size
Procedure, shortened: as §3

CCn1nnc2c(N3CCOCC3)nc(-c3ccc(NC(=O)Nc4ccc(C(=O)N5CCN(C)CC5)cc4)cc3)nc21
-1.56%: activity [3]
active: Potency [10] 0.0132 µM | Potency [11] 0.469 µM | Potency [12] 0.0526 µM | Potency [13] 0.0662 µM | Potency [14] 0.0372 µM
0%: activity change, negative = inhibition [1]
inactive: Potency [4] | Potency [5] | Potency [6] | Potency [7] | Potency [8] | Potency [9]
-65.9%: activity [2]

Cc1nc(Nc2n[nH]c3c2CN(C(=O)N[C@H](CN(C)C)c2ccccc2)C3(C)C)c2sccc2n1
active: Potency [1] 0.0061 µM | Potency [10] 0.0332 µM | Potency [11] 1.48 µM | Potency [12] 0.0743 µM | Potency [13] 0.469 µM | Potency [15] 0.105 µM
-1.08%: activity [3]
inactive: Potency [4] | Potency [5] | Potency [6] | Potency [7] | Potency [8] | Potency [9]
-22.7%: activity [2]

CN1CCC(CNc2ccc3ncc(-c4cccc(OC(F)(F)F)c4)n3n2)CC1
inactive: Potency [6] | Potency [7] | Potency [8] | Potency [9]
active: Potency [1] 30.4 µM | Potency [5] 22.7 µM and 14.3 µM | Potency [16] 18.7 µM | Potency [10] 4.69 µM | Potency [11] 26.4 µM | Potency [12] 13.2 µM | Potency [13] 13.2 µM | Potency [14] 11.8 µM | Potency [15] 16.6 µM
-51.9%: activity [2]
-68.8%: activity [3]

NC(=O)c1cccc2cn(-c3ccc([C@@H]4CCCNC4)cc3)nc12
active: Potency [4] 18.3 µM and 22.7 µM | Potency [5] 16.1 µM
inactive: Potency [17] | Potency [6] | Potency [7] | Potency [8] | Potency [9] | Potency [16] | Potency [11]

Cc1c(C)n(Cc2ccc(-c3ccccc3C(=O)O)cc2)c2ccc(C(=O)N[C@@H](C)c3ccc([N+](=O)[O-])cc3)cc12
-14.9%: activity [2]
-10.2%: activity change, negative = inhibition [1]
active: Potency [5] 9.04 µM | Potency [10] 23.5 µM | Potency [12] 0.118 µM | Potency [18] 0.0935 µM | Potency [15] 0.935 µM
inactive: Potency [4] | Potency [6] | Potency [7] | Potency [9] | Potency [16]
-11.9%: activity [3]

Nc1ncnc2c1c(-c1cnc3[nH]ccc3c1)nn2C1CCCC1
inactive: Potency [4] | Potency [5] | Potency [8] | Potency [9]
-52.4%: activity [3]
0.397%: activity change, negative = inhibition [1]
active: Potency [16] 0.662 µM | Potency [10] 0.235 µM | Potency [11] 6.62 µM | Potency [12] 0.662 µM | Potency [13] 0.743 µM | Potency [14] 1.32 µM | Potency [18] 0.662 µM | Potency [15] 0.0662 µM
-56.1%: activity [2]

Nc1ncnc2c1c(-c1cccc(OCc3ccccc3)c1)cn2C1CC(CN2CCCC2)C1 (centres undefined)
inactive: Potency [4] | Potency [5] | Potency [6] | Potency [7] | Potency [8] | Potency [9]
-68.2%: activity [2]
active: Potency [1] 27.1 µM | Potency [16] 26.4 µM | Potency [10] 0.059 µM | Potency [11] 23.5 µM | Potency [12] 16.6 µM | Potency [13] 16.6 µM | Potency [14] 1.18 µM | Potency [18] 5.9 µM | Potency [15] 4.18 µM
-98.1%: activity [3]

O=C(c1ccc(Nc2nccc(-c3cc4ccccc4s3)n2)cc1)N1CCC(N2CCCC2)CC1
active: Potency [10] 2.96 µM | Potency [11] 18.7 µM | Potency [12] 7.43 µM | Potency [13] 13.2 µM | Potency [14] 9.35 µM | Potency [18] 4.18 µM | Potency [15] 5.9 µM
-19.2%: activity [2]
-6.01%: activity change, negative = inhibition [1]
-17.2%: activity [3]
inactive: Potency [4] | Potency [5] | Potency [6] | Potency [7] | Potency [8] | Potency [9]

CC[C@@H]1C(=O)N(C)c2cnc(Nc3ccc(C(=O)NC4CCN(C)CC4)cc3OC)nc2N1C1CCCC1
-31.6%: activity [3]
inactive: Potency [4] | Potency [5]
-45.4%: activity [2]
active: Potency [1] 21.7 µM | Potency [16] 0.0235 µM | Potency [11] 3.72 µM | Potency [12] 0.0833 µM | Potency [13] 0.0372 µM | Potency [14] 0.0296 µM | Potency [15] 0.0235 µM

COCCOc1ccc2c(c1)ncn2-c1ccc2cccc(N3CCC(N)CC3)c2n1
inactive: Potency [4] | Potency [5] | Potency [6]
-9.06%: activity [2]
active: Potency [1] 48.2 µM | Potency [16] 10.5 µM | Potency [10] 4.18 µM | Potency [12] 2.09 µM | Potency [13] 0.418 µM | Potency [18] 10.5 µM | Potency [15] 0.526 µM
-17.7%: activity [3]

NC1(Cc2ccc(Cl)cc2)CCN(c2ncnc3[nH]ccc23)CC1
-26.7%: activity [2]
0.429%: activity change, negative = inhibition [1]
-31.7%: activity [3]
active: Potency [10] 0.935 µM | Potency [12] 2.09 µM | Potency [13] 2.96 µM | Potency [15] 3.72 µM
inactive: Potency [4] | Potency [5] | Potency [6] | Potency [7] | Potency [8] | Potency [9]

COc1c(OCCCN2CCOCC2)ccc2c3n(c(=NC(=O)c4cnc(N)nc4)nc12)CCN3
inactive: activity, negative = inhibition [4] -31.4% [at 9.52 µM] and 3.3% [at 9.52 µM] | outcome [4] inactive [at 9.52 µM] | activity change, negative = inhibition [5] -4.71% [at 9.73 µM] and -19.4% [at 9.73 µM] | outcome [5] inactive [at 9.73 µM] | activity change, negative = inhibition [6] -4.27% [at 11.6 µM] | activity change, negative = thiol reactive [7] 32.5% [at 11.5 µM] | activity, negative = inhibition [8] 0.183% [at 11.6 µM] | redox activity (% of DA3003) [9] -6.72% [at 11.5 µM]
active: Potency [16] 2.88 µM | Potency [10] 0.182 µM | Potency [12] 0.512 µM | Potency [13] 0.0288 µM | Potency [14] 0.0144 µM | Potency [18] 0.102 µM | Potency [15] 0.0129 µM
